Screening data as filed in PubChem.
TDP1 cell noCPT = qHTS for Inhibitors of human tyrosyl-DNA phosphodiesterase 1 (TDP1): qHTS in cells in absence of CPT; DT40 Tdp1-/- hTDP1 cells, no CPT, ATP luminescence, 48 h; Potency, µM (doses to about 46.2 µM), actives largely listed as inhibitors; 420,000 compounds, 15% hits; AID 686978, 2013; note: nearly all actives have a fitted effect of over 55% in size
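Stably hTDP1-transfected Tdp1-null chicken DT40 cells were treated with library compounds minus camptothecin and grown for at least 48 hr at 37 °C, after which cellular ATP was quantified by luminescence.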
PLK1 PBD inh = PLK1 (human) polo-box domain binding inhibition. P53350. AID 720504. Potency, µM, usual class: inhibitors. Plk1 PBD binding of FITC phosphopeptide, fluorescence polarization. 360,000 compounds, 2.8% hits; note: series mostly up to about 57 µM; nearly all actives have a fitted effect of over 65% in size
Target sequence (P53350 whole entry, looked up, the tested form may be a part): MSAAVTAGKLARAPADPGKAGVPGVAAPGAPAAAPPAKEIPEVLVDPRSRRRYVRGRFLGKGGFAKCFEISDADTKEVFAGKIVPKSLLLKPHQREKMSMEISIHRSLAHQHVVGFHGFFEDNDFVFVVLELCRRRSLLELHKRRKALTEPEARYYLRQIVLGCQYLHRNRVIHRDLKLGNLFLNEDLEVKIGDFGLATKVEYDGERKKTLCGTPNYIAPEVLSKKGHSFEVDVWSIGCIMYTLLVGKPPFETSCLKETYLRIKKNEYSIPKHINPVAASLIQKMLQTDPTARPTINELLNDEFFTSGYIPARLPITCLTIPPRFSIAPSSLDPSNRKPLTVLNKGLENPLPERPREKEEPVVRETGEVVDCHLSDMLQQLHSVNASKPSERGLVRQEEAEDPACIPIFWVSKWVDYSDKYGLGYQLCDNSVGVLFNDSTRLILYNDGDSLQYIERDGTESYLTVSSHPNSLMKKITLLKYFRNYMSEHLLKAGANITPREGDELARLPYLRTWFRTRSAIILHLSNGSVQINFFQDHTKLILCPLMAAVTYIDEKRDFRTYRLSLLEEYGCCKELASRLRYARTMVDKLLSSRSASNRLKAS
GCN5L2 inh = GCN5L2 (KAT2A) acetyltransferase inhibition | Q92830 | GCN5L2 HAT assay, ThioGlo1 CoA-SH fluorescence | Potency, µM (series often up to 58.9 µM), actives largely listed as inhibitors | 390,000 compounds, 0.21% hits
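Fluorescence readout, Ex340nm/Em540nm: ThioGlo1 (50uM final) reacts with free CoA thiol released as 20nM GCN5L2 acetylates H3(1-25) peptide (75uM) using acetyl-CoA (70uM). Compound and enzyme sat 15 min beforehand; 20 min room-temperature reaction.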
DT40 TDP1 CPT = DT40-hTDP1 cell growth loss with CPT; 420,000 compounds, 12% hits; chicken DT40 Tdp1-/-;hTDP1 cells + 20 nM CPT, ATP luminescence, 48 h; Potency, µM (doses to about 46.2 µM), usual class: inhibitors; note: nearly all actives have a fitted effect of over 55% in size
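Cell growth measured by CellTiter-Glo luminescence after a minimum 48 h, 37 C compound exposure with 20 nM CPT in Tdp1-knockout DT40 cells stably expressing hTDP1, seeded 400/well; qHTS titration format.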
TDP1 block = TDP1 (human) enzyme inhibition; 350,000 compounds, 0.28% hits; Q9NUW8; recombinant TDP1, AlphaScreen DNA substrate cleavage; Potency, µM (titrated, usually from 130 µM), most hits filed as inhibitors; note: nearly all actives have a fitted effect of over 40% in size
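Tdp1 1 nM final; 15 min RT w/ cpd; substrate 15 nM, 5 min; beads 10 ug/ml, 10 min; AlphaScreen read. Neg ctrl: no enzyme.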
VDR inh = blocks the human vitamin D receptor. P11473. VDR-SRC2-3 peptide fluorescence polarization, 2 h. Potency, µM, hits mostly inhibitors. 400,000 compounds, 0.93% hits
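FP read-out; VDR + SRC2-3 coactivator peptide; 23 nl compound by pintool; 2 h RT incubation; reagents held at 4 deg C, protected from light.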
Numbers stand for hits; 0 = inactive; ? = inconclusive; - = not tested or not shown; ! = not confirmed by another sample; [ ] = remark or other dose. The list is not random: actives were taken first. Their share in the collection is about 18%. Calls come from the whole dose curve; as a rule, active = well fitted curve in the direction sought with a large enough effect; inconclusive = small, poorly fitted or top-dose-only effect, or another doubt; inactive = no such curve, though single readings can be large; an effect the other way counts as inactive or inconclusive.

SMILES	TDP1 cell noCPT	PLK1 PBD inh	GCN5L2 inh	DT40 TDP1 CPT	TDP1 block	VDR inh
Cc1ccc(NC(=S)NNC(=S)Nc2ccc(C)cc2)cc1	2.3µM	?	-	6.5µM	-	79µM
COc1ccc(C(=O)Nc2ccccc2C(=O)NC(Cc2c[nH]c3ccccc23)C(=O)O)cc1 (stereo unspecified)	?	24µM	0	?	0	0
Cc1ccc(C)c(NC(=S)NCCc2ccc(F)cc2)c1	?	?	0	?	0	0
Cc1csc(=O)n1CCC(=O)N(C)Cc1c(F)cccc1Cl	16.4µM	0	0	?	0	0
O=C(CSc1ncnc2c1cnn2CCc1ccccc1)Nc1cccc(C(F)(F)F)c1	23µM	0	0	?	0	0
COc1cc2c(-c3cccc(Cl)c3)nc3c(c(C)nn3-c3ccccc3)c2cc1OC	0	-	0	0	0[12.3 µM]	0
O=C(Nc1ccc(F)cc1)c1ccc(COc2ccccc2)cc1	0	26.7µM	0	?	0	0
Cc1ccc(NC(=O)Cn2c(=O)n(Cc3ccc4c(c3)OCO4)c(=O)c3ccccc32)c(C)c1	0	-	0	0	0	0
CN(C)c1ncc2nc(CCc3ccccc3)c(=O)n(CCc3ccccc3)c2n1	0	-	0	0	-	0
CC1(C)OC(=O)N(NCc2ccccc2)C1(C)O (stereo unspecified)	0	0	0	0	-	0
O=C(CSc1ccccn1)Nc1ccc(NC(=O)CSc2ccccn2)cc1	0	0	0	0	0	0
CCOC(=O)CCC(NC(=O)c1ccc(Nc2nc3ccccc3nc2C(=O)OCC)cc1)C(=O)OCC (stereo unspecified)	7.31µM	0	-	10.3µM	-	0
CN(Cc1ccccc1)C(=O)c1[nH]cnc1C(=O)Nc1ccccc1F	0	0	-	0	-	-
CC(=O)c1ccc(N2CCN(S(=O)(=O)c3cc(-c4cc(C)no4)ccc3C(C)C)CC2)cc1	?	0	0	?	0	0
O=C(Cn1ncc2c3ccccc3n(Cc3cccc(Cl)c3)c2c1=O)N1CCCCCC1	21µM	-	0	18µM	0	0
CC(=O)c1cccc(NC(=O)c2ccccc2OCc2ccc(F)cc2)c1	0	0	0	0	0	0
CC1CC2=C(NC(=S)NC2c2ccccc2F)/C(=C/c2ccccc2F)C1 (stereo unspecified)	?	?	0	?	0	?
O=C(Nc1cccc(S(=O)(=O)N2CCOCC2)c1)c1ccc2c(=O)n3c(nc2c1)CCCCC3	10µM	0	0	13µM	0	0
COc1ccc(C2(CNC(=O)c3cccc([N+](=O)[O-])c3)CCOCC2)cc1	?	0	0	0	0	0
Cc1cccc(C(=O)c2cnc3ccccc3c2-c2ccccc2)c1	26µM	0	0	15µM	0	0
COc1c(C)cc(Br)cc1C(=O)Nc1ccccc1N1CCN(C(=O)c2ccccc2)CC1	15µM	0	0	?	0	0
CCCCCCCCN1C(=O)[C@H](CC(=O)NCCCN2CCCC2=O)C[C@@]2(C(=O)OC)CC(C)(C)CC=C12	13µM	0	-	13µM	-	-
Cc1cccc(C)c1NC(=O)Nc1cccs1	18µM	0	0[0.501 µM]	18µM	0	0
Cc1ccccc1-n1c(CSC(=N)N)nc2ccccc2c1=O	?	0	0	21µM	0	0
N#CC(C(=O)OC1CCCCC1)c1nc2ccccc2nc1N1CCOCC1 (stereo unspecified)	?	?	0	?	0	0
SMILES	TDP1 cell noCPT	PLK1 PBD inh	GCN5L2 inh	DT40 TDP1 CPT	TDP1 block	VDR inh
O=C(NCc1ccccc1)C(C1CC1)n1c(CSCCOc2ccccc2)nc2ccccc21 (stereo unspecified)	16µM	0	-	?	-	-
COc1ccc(-c2cc(C(=O)OCc3ccccn3)c3ccccc3n2)cc1	?	0	0	?	-	0
NC(=O)C1=C[C@@H](c2ccc(C(F)(F)F)cc2)C[C@@H](OCCCCO)O1	0	0	0	0	0	0
Clc1ccc(CO/N=C2\CCCc3nonc32)cc1	?	21µM	0	?	0	?
Cc1nc2ccc(NC(=O)N3CCOCC3)cc2nc1C	0	0	0	0	0	0
O=C(CN(c1ccc2c(c1)OCCO2)S(=O)(=O)c1ccccc1)NCc1ccc(Cl)cc1	?	0	0	?	0	0
COc1cc2c(cc1NC(=S)NC(=O)/C=C/c1ccco1)oc1ccccc12	?	0	0	16µM	0	0
